# Measurements as given in PubChem BioAssay (NCATS).
# Results filed as inconclusive are left out. Entries that show only a call come without a potency. The source made the active and inactive calls. The call rests on the fitted dose curve; in most records, active means well fitted inhibition curve with a large enough effect; inconclusive means small, poorly fitted or top-dose-only effect; inactive means flat fitted curve, though single readings scatter. Peptide text beside a SMILES is read from it.
# Legend:
# Assay in all cases: qHTS profiling for inhibitors of Plasmodium falciparum proliferation (AID 504749); further: nearly all actives have a fitted effect of over 60% in size
# Conditions in all cases: P. falciparum in erythrocytes, SYBR Green DNA, 72 h; series mostly up to 28.7 µM
# [1] = test system: ATS189
# Procedure, shortened: (§1)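 P. falciparum-infected erythrocytes (0.3% parasitemia, 2.5% hematocrit final) were exposed to compounds for 72 h at 37 C in 5% CO2, then lysed with SYBR Green buffer overnight at room temperature; parasite DNA fluorescence was normalized to artemisinin and DMSO controls.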
# [2] = test system: ATS95
# Procedure, shortened: as §1
# [3] = test system: C2A
# Procedure, shortened: as §1
# [4] = test system: CP185
# Procedure, shortened: as §1
# [5] = test system: CP191
# Procedure, shortened: as §1
# [6] = test system: CP192
# Procedure, shortened: as §1
# [7] = test system: CP194
# Procedure, shortened: as §1
# [8] = test system: CP201
# Procedure, shortened: as §1
# [9] = test system: CP211
# Procedure, shortened: as §1
# [10] = test system: CP203
# Procedure, shortened: as §1
# Potency means the concentration at half of the fitted maximal effect.
Structure (SMILES),Potency [1],Potency [2],Potency [3],Potency [4],Potency [5],Potency [6],Potency [7],Potency [8],Potency [9],Potency [10]
CS(=O)(=O)OCCCCOS(C)(=O)=O,inactive,inactive,inactive,inactive,inactive,inactive,inactive,inactive,inactive,
Cc1ccc(C)c(OCCCC(C)(C)C(=O)O)c1,inactive,inactive,inactive,inactive,inactive,inactive,inactive,inactive,inactive,inactive
NNc1nncc2ccccc12,3.55 µM (active),inactive,inactive,inactive,3.55 µM (active),inactive,inactive,inactive,inactive,
COc1ccc2cc([C@H](C)C(=O)O)ccc2c1,inactive,inactive,inactive,inactive,inactive,inactive,inactive,inactive,inactive,inactive
N=C(N=C(N)N)N1CCOCC1,inactive,inactive,inactive,inactive,inactive,inactive,inactive,inactive,inactive,inactive
CCOC(=O)c1c(C)n(C)c2ccc(O)cc12,inactive,inactive,inactive,inactive,inactive,inactive,inactive,inactive,,
CCC[C@@H]1C[C@@H](C(=O)N[C@@H]([C@H]2O[C@H](SC)[C@H](O)[C@@H](O)[C@H]2O)[C@@H](C)O)N(C)C1,inactive,,,,,,,,,
O=C(NC(Cc1cc(=O)[nH]c2ccccc12)C(=O)O)c1ccc(Cl)cc1 (stereo unspecified),inactive,inactive,inactive,inactive,inactive,inactive,inactive,inactive,inactive,inactive
COc1ccc(C2(C#N)CCC(C(=O)O)CC2)cc1OC1CCCC1 (stereo unspecified),inactive,inactive,inactive,inactive,inactive,inactive,inactive,inactive,inactive,inactive
Nc1nc(Cl)nc2c1ncn2[C@H]1C[C@H](O)[C@@H](CO)O1,inactive,inactive,inactive,inactive,inactive,,,,,
Cc1cccc(C)c1OCC(=O)N[C@@H](Cc1ccccc1)[C@@H](O)C[C@H](Cc1ccccc1)NC(=O)[C@H](C(C)C)N1CCCNC1=O,3.98 µM (active),3.98 µM (active),11.2 µM (active),10 µM (active),5.62 µM (active),6.75 µM (active),7.57 µM (active),10.7 µM (active),7.57 µM (active),6.01 µM (active)
O=C1c2ccccc2-c2n[nH]c3cccc1c23,inactive,inactive,inactive,inactive,inactive,inactive,inactive,inactive,inactive,inactive
CCC1=C(C)CN(C(=O)NCCc2ccc(S(=O)(=O)NC(=O)NC3CCC(C)CC3)cc2)C1=O (stereo unspecified),inactive,inactive,inactive,inactive,inactive,inactive,inactive,inactive,inactive,inactive
C=CCc1cc(OC)c(O)c(C(=O)NCCO)c1,inactive,inactive,inactive,inactive,inactive,inactive,inactive,inactive,inactive,inactive
Cc1ccc(NC(=O)c2ccc(CN3CCN(C)CC3)cc2)cc1Nc1nccc(-c2cccnc2)n1,12.6 µM (active),10 µM (active),11.2 µM (active),,,,,,,
Cc1cc2c(s1)Nc1ccccc1N=C2N1CCN(C)CC1,inactive,inactive,inactive,inactive,inactive,inactive,inactive,inactive,inactive,inactive
CN(C)CCc1c[nH]c2ccc(Cn3cncn3)cc12,inactive,inactive,inactive,inactive,inactive,inactive,inactive,inactive,inactive,
O=C(NCCO[N+](=O)[O-])c1cccnc1,inactive,inactive,inactive,inactive,inactive,inactive,inactive,inactive,inactive,
N[C@@H](Cc1cc(I)c(Oc2cc(I)c(O)c(I)c2)c(I)c1)C(=O)O,inactive,inactive,inactive,inactive,inactive,inactive,inactive,inactive,inactive,inactive

Structure (SMILES),Potency [1],Potency [2],Potency [3],Potency [4],Potency [5],Potency [6],Potency [7],Potency [8],Potency [9],Potency [10]
Cc1cc2cc3c(C)cc(=O)oc3c(C)c2o1,inactive,inactive,inactive,inactive,inactive,inactive,inactive,inactive,inactive,inactive
O=P(O)(O)C(O)(Cn1ccnc1)P(=O)(O)O,inactive,inactive,inactive,inactive,inactive,inactive,inactive,inactive,inactive,
CNC[C@H](O)c1ccc(O)c(O)c1,inactive,inactive,inactive,inactive,inactive,inactive,inactive,inactive,inactive,inactive
CCCc1cc(=O)[nH]c(=S)[nH]1,inactive,inactive,inactive,inactive,inactive,inactive,inactive,inactive,inactive,
Cc1c(OCC(F)(F)F)ccnc1CS(=O)c1nc2ccccc2[nH]1 (stereo unspecified),inactive,inactive,inactive,inactive,inactive,inactive,inactive,inactive,inactive,inactive
CC(S)C(=O)NCC(=O)O (stereo unspecified),inactive,inactive,inactive,inactive,inactive,inactive,inactive,inactive,inactive,inactive
CCOc1cc(CC(=O)N[C@@H](CC(C)C)c2ccccc2N2CCCCC2)ccc1C(=O)O,inactive,inactive,inactive,inactive,inactive,inactive,inactive,inactive,inactive,inactive
CNC[C@@H](O)[C@@H](O)[C@H](O)[C@H](O)CO,inactive,inactive,inactive,inactive,inactive,inactive,inactive,inactive,inactive,inactive
O=c1oc2cc(O)ccc2s1,inactive,inactive,inactive,inactive,inactive,inactive,inactive,inactive,inactive,inactive
Nc1ccc(S(N)(=O)=O)cc1,inactive,inactive,inactive,inactive,inactive,inactive,inactive,inactive,inactive,
CCCCc1ccc2nc(NC(=O)OC)[nH]c2c1,inactive,inactive,inactive,inactive,inactive,inactive,inactive,inactive,inactive,
COc1cc2c(cc1OC)C1CC(=O)C(CC(C)C)CN1CC2 (stereo unspecified),inactive,inactive,inactive,inactive,inactive,inactive,inactive,inactive,inactive,
Nc1ccn([C@@H]2O[C@H](CO)[C@@H](O)C2O)c(=O)n1 (stereo partly specified),inactive,inactive,inactive,inactive,inactive,inactive,inactive,inactive,inactive,
COC(=O)[C@H](Cc1ccccc1)NC(=O)[C@@H](N)CC(=O)O (H-Asp-Phe-OMe),inactive,inactive,inactive,inactive,inactive,inactive,inactive,inactive,inactive,
C[Se]CCC(N)C(=O)O (stereo unspecified),inactive,inactive,inactive,inactive,inactive,inactive,inactive,inactive,inactive,
CCN(CC)CCOc1ccc(Cc2ccccc2)cc1,inactive,inactive,inactive,inactive,inactive,inactive,inactive,inactive,inactive,
O=C(O)c1cc(=O)c2c(OCC(O)COc3cccc4oc(C(=O)O)cc(=O)c34)cccc2o1,inactive,inactive,inactive,inactive,inactive,inactive,inactive,inactive,inactive,
Oc1ccc(OCc2ccccc2)cc1,inactive,inactive,inactive,inactive,inactive,inactive,inactive,inactive,inactive,
O=C(O)c1cccc(-c2noc(-c3ccccc3F)n2)c1,inactive,inactive,inactive,inactive,inactive,inactive,inactive,inactive,inactive,
